Experimental data as given in PubChem BioAssay (NCATS).

Assay: qHTS profiling of the MIPE4 collection as inhibitors of Plasmodium falciparum (DD2) proliferation (Rep 2) (AID 743346)
Details: P. falciparum Dd2 in erythrocytes, SYBR Green DNA, 72 h; at 28.5 µM unless noted
Outline: (§1)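 Parasite DNA was quantified by SYBR Green I fluorescence (ex 485, em 535 nm) after overnight lysis in saponin/Triton buffer at room temperature. Cultures at 0.3% parasitemia and 2.5% hematocrit were first exposed to compound for 72 h at 37 C; signals were normalised to artemisinin (0.29 uM) and vehicle wells.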

Row | Compound | parasite growth, % of control (lower = inhibition)
1 | Cc1cnc(CNC(=O)c2c(=O)c3ccc(N4CCCN(C)CC4)nc3n3c2sc2ccccc23)cn1 | 13.1% [at 9.64 µM]
2 | CCC[C@H](N[C@@H](C)C(=O)N1[C@@H]2CCCC[C@H]2C[C@H]1C(=O)O)C(=O)OCC | 41.1%
3 | CCn1c(-c2nonc2N)nc2cncc(CNC3CCNCC3)c21 | 43.8%
4 | Cn1c(=O)c(-c2c(Cl)cccc2Cl)cc2cnc(Nc3cccc(C(=O)O)c3)nc21 | 19.9%
5 | Cc1c(-c2cccc3c(CCCOc4cccc5ccccc45)c(C(=O)O)n(Cc4cccnc4)c23)c(COc2ccc(N3CCN([S+](=O)([O-])N(C)C)CC3)cc2)nn1C | 15.4%
6 | O=C(Nc1cccc(C(F)(F)F)c1)Nc1cc(S(=O)(=O)NC2CC2)ccc1-c1ccsc1 | 51.8%
7 | CC(=O)NCCC(=O)N[C@@H](CCC(N)=O)C(=O)N[C@@H](CO)C(=O)N[C@@H](CCC(N)=O)C(=O)N[C@@H](CCC(N)=O)C(=O)N[C@H](C(=O)N[C@@H](Cc1ccccc1)C(=O)N[C@]1(C)CCCCCCC=CCCC[C@@](C)(C(=O)N[C@@H](CCC(N)=O)C(=O)N[C@@H](CC(N)=O)C(N)=O)NC(=O)[C@H](CC(C)C)NC(=O)[C@H](CC(C)C)NC(=O)[C@@H](CCCNC(=N)N)NC(=O)[C@H](Cc2c[nH]c3ccccc23)NC(=O)[C@H](CC(C)C)NC(=O)[C@H](CC(N)=O)NC1=O)[C@H](C)O | 28.5%
8 | C[C@@]1(c2cc(-c3cncnc3)c(F)cc2F)CCSC(N)=N1 | 28.2%
9 | Cc1cc(CS(=O)(=O)c2ccccc2)cc(OCc2ccc(CN3CCC[C@H]3CO)cc2)c1 | 18.8%
10 | O=C1Nc2ccc(I)cc2C1=Cc1cc(Br)c(O)c(Br)c1 | 32.9%
11 | CCc1cccc(CC)c1NC(=O)N1Cc2[nH]nc(NC(=O)c3ccc(N4CCN(C)CC4)cc3)c2C1 | 21.6%
12 | Nc1[nH]nc2nnc(-c3c(-c4ccccc4)nn4ccccc34)cc12 | 46.8%
13 | Cc1nc(NC(=O)N2CCC[C@@H]2C(N)=O)sc1-c1csc(C(C)(C)C)n1 | 28.5%
14 | CCCCc1ccc(NS(=O)(=O)c2ccc(C)c(C(=O)N3CCN(c4cccc(C)c4C)CC3)c2)cc1 | 59.2%
15 | CCNC(=O)c1noc(-c2cc(C(C)C)c(O)cc2O)c1-c1ccc(CN2CCOCC2)cc1 | 9.57%
16 | CC1C(=O)OC2C(O)C34C5CC(C(C)(C)C)C36C(OC(=O)C6O)OC4(C(=O)O5)C12O (centres undefined) | 85.6%

Row | Compound | parasite growth, % of control (lower = inhibition)
17 | COc1ccc(-c2cc(=O)c3c(O)cc(O[C@@H]4O[C@H](CO[C@@H]5O[C@@H](C)[C@H](O)[C@@H](O)[C@@H]5O)[C@@H](O)[C@H](O)[C@@H]4O)cc3o2)cc1O | 33.2%
18 | CCCCC(C)(C)[C@H](O)C=C[C@H]1[C@H](O)CC(=O)[C@H]1CC=CCCCC(=O)O | 39.2%
19 | CC1(COc2ccc3c(c2)ncn3-c2ccc3cccc(N4CCC(N)CC4)c3n2)COC1 | 14.5%
20 | O=C(NCCCCN1CCOCC1)c1cc2ccccc2o1 | 41.5%
21 | CC(=O)O[C@]1(C(C)=O)CC[C@H]2[C@@H]3C=C(Cl)C4=CC(=O)[C@@H]5C[C@H]5[C@]4(C)[C@@H]3CC[C@@]21C | 18.7%
22 | CCC[C@H](Nc1nc(-c2ccc(NC(=O)NCC)c(OC)c2)ncc1C)c1cccnc1 | 20.1%
23 | O=C(Nc1cccc2c(=O)cc(-c3nn[nH]n3)oc12)c1ccc(OCCCCc2ccccc2)cc1 | 15.1%
24 | CN1CCC(COc2cnc(-c3cccc(Cn4nc(-c5cccc(C#N)c5)ccc4=O)c3)nc2)CC1 | 15.3%
25 | CC(C)Oc1cc(Nc2nc(N[C@@H](C)c3ccc(F)cn3)ncc2Cl)[nH]n1 | 23.2%
26 | CC[C@]1(O)C[C@H]2CN(CCC3=c4ccccc4=N[C]3[C@@](C(=O)OC)(c3cc4c(cc3OC)N(C)[C@H]3[C@@](O)(C(N)=O)[C@H](O)[C@]5(CC)C=CCN6CC[C@]43[C@@H]65)C2)C1 | 35%
27 | CCOC(=O)N1CCN([N+]([O-])=NOc2cc(ON=[N+]([O-])N3CCN(C(=O)OCC)CC3)c([N+](=O)[O-])cc2[N+](=O)[O-])CC1 | 49.8%
28 | CCOC(=O)[C@H](CCc1ccccc1)N[C@@H](C)C(=O)N1CCCC1C(=O)O (some centres undefined) | 75.7%
29 | Cc1ccc(NC(=O)Nc2cc(C(F)(F)F)ccc2F)cc1Nc1ccc2c(c1)NC(=O)C2=Cc1ccc[nH]1 | 21.7%
30 | C=C[C@@H]1CN2CCC1C[C@@H]2C(O)c1ccnc2ccc(OC)cc12 (some centres undefined) | 12%
31 | CN1CCN2c3ncccc3Cc3ccccc3C2C1 (centres undefined) | 50.4%

Assay: qHTS profiling of the MIPE4 collection as inhibitors of Plasmodium falciparum (HB3) proliferation (AID 743347);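 also: plate controls were DMSO vehicle wells for no effect and artemisinin wells for full effect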
Details: P. falciparum HB3 in erythrocytes, SYBR Green DNA, 72 h; at 28.5 µM unless noted
Outline: as §1

Row | Compound | growth, % of control
32 | Cc1cnc(CNC(=O)c2c(=O)c3ccc(N4CCCN(C)CC4)nc3n3c2sc2ccccc23)cn1 | 3.84% [at 9.64 µM]
33 | CCC[C@H](N[C@@H](C)C(=O)N1[C@@H]2CCCC[C@H]2C[C@H]1C(=O)O)C(=O)OCC | 98.7%
34 | CCn1c(-c2nonc2N)nc2cncc(CNC3CCNCC3)c21 | 7.55%
35 | O=C1NC(=O)C(c2cnc3ccccn23)=C1c1cn2c3c(cccc13)CN(C(=O)N1CCOCC1)CC2 | 54.5%
36 | Cc1c(-c2cccc3c(CCCOc4cccc5ccccc45)c(C(=O)O)n(Cc4cccnc4)c23)c(COc2ccc(N3CCN([S+](=O)([O-])N(C)C)CC3)cc2)nn1C | 4.06%
37 | O=C(Nc1cccc(C(F)(F)F)c1)Nc1cc(S(=O)(=O)NC2CC2)ccc1-c1ccsc1 | 78.9%
38 | CC(=O)NCCC(=O)N[C@@H](CCC(N)=O)C(=O)N[C@@H](CO)C(=O)N[C@@H](CCC(N)=O)C(=O)N[C@@H](CCC(N)=O)C(=O)N[C@H](C(=O)N[C@@H](Cc1ccccc1)C(=O)N[C@]1(C)CCCCCCC=CCCC[C@@](C)(C(=O)N[C@@H](CCC(N)=O)C(=O)N[C@@H](CC(N)=O)C(N)=O)NC(=O)[C@H](CC(C)C)NC(=O)[C@H](CC(C)C)NC(=O)[C@@H](CCCNC(=N)N)NC(=O)[C@H](Cc2c[nH]c3ccccc23)NC(=O)[C@H](CC(C)C)NC(=O)[C@H](CC(N)=O)NC1=O)[C@H](C)O | 30.1%
39 | C=C1c2cccc(O)c2C(O)=C2C(=O)[C@@]3(O)C(O)=C(C(N)=O)C(=O)[C@@H](N(C)C)[C@@H]3[C@@H](O)[C@H]12 | 15.6%
40 | C[C@@]1(c2cc(-c3cncnc3)c(F)cc2F)CCSC(N)=N1 | 14%
41 | Cc1cc(CS(=O)(=O)c2ccccc2)cc(OCc2ccc(CN3CCC[C@H]3CO)cc2)c1 | 66.2%
42 | O=C1Nc2ccc(I)cc2C1=Cc1cc(Br)c(O)c(Br)c1 | 17.7%
43 | CCc1cccc(CC)c1NC(=O)N1Cc2[nH]nc(NC(=O)c3ccc(N4CCN(C)CC4)cc3)c2C1 | 6.85%
44 | Nc1[nH]nc2nnc(-c3c(-c4ccccc4)nn4ccccc34)cc12 | 26%
45 | Cc1nc(NC(=O)N2CCC[C@@H]2C(N)=O)sc1-c1csc(C(C)(C)C)n1 | 14.5%
46 | CCCCc1ccc(NS(=O)(=O)c2ccc(C)c(C(=O)N3CCN(c4cccc(C)c4C)CC3)c2)cc1 | 257%
47 | CCNC(=O)c1noc(-c2cc(C(C)C)c(O)cc2O)c1-c1ccc(CN2CCOCC2)cc1 | 4.24%
48 | N#CC1(c2cccc(C(=O)Nc3cc(Oc4ccc5nc(NC(=O)C6CC6)sc5n4)ccc3F)c2Cl)CC1 | 9.87%

Row | Compound | growth, % of control
49 | CN(C)CCOc1ccc(C(=C(CCCl)c2ccccc2)c2ccccc2)cc1 | 27%
50 | COc1ccc(-c2cc(=O)c3c(O)cc(O[C@@H]4O[C@H](CO[C@@H]5O[C@@H](C)[C@H](O)[C@@H](O)[C@@H]5O)[C@@H](O)[C@H](O)[C@@H]4O)cc3o2)cc1O | 23.4%
51 | CCCCC(C)(C)[C@H](O)C=C[C@H]1[C@H](O)CC(=O)[C@H]1CC=CCCCC(=O)O | 75.8%
52 | CC1(COc2ccc3c(c2)ncn3-c2ccc3cccc(N4CCC(N)CC4)c3n2)COC1 | 4.9%
53 | O=C(NCCCCN1CCOCC1)c1cc2ccccc2o1 | 87.4%
54 | CC(=O)O[C@]1(C(C)=O)CC[C@H]2[C@@H]3C=C(Cl)C4=CC(=O)[C@@H]5C[C@H]5[C@]4(C)[C@@H]3CC[C@@]21C | 20.1%
55 | CCC[C@H](Nc1nc(-c2ccc(NC(=O)NCC)c(OC)c2)ncc1C)c1cccnc1 | 4.28%
56 | COc1cc2nc(-c3cc(F)ccc3O)nc(N[C@@H]3CNC[C@@H]3C(C)(C)O)c2cc1OC | 3.61%
57 | O=C(Nc1cccc2c(=O)cc(-c3nn[nH]n3)oc12)c1ccc(OCCCCc2ccccc2)cc1 | 7.59%
58 | CN1CCC(COc2cnc(-c3cccc(Cn4nc(-c5cccc(C#N)c5)ccc4=O)c3)nc2)CC1 | 4.54%
59 | CC[C@]1(O)C[C@H]2CN(CCC3=c4ccccc4=N[C]3[C@@](C(=O)OC)(c3cc4c(cc3OC)N(C)[C@H]3[C@@](O)(C(N)=O)[C@H](O)[C@]5(CC)C=CCN6CC[C@]43[C@@H]65)C2)C1 | 17.4%
60 | CCOC(=O)N1CCN([N+]([O-])=NOc2cc(ON=[N+]([O-])N3CCN(C(=O)OCC)CC3)c([N+](=O)[O-])cc2[N+](=O)[O-])CC1 | 48%
61 | CCOC(=O)[C@H](CCc1ccccc1)N[C@@H](C)C(=O)N1CCCC1C(=O)O (some centres undefined) | 95.2%
62 | Cc1ccc(NC(=O)Nc2cc(C(F)(F)F)ccc2F)cc1Nc1ccc2c(c1)NC(=O)C2=Cc1ccc[nH]1 | 10.9%
63 | C=C[C@@H]1CN2CCC1C[C@@H]2C(O)c1ccnc2ccc(OC)cc12 (some centres undefined) | 3.29%
64 | CN1CCN2c3ncccc3Cc3ccccc3C2C1 (centres undefined) | 75.6%
